Pf Dd2 inh – blocks in vitro growth of P. falciparum Dd2 | P. falciparum Dd2 growth, SYBR Green, 72 h | Potency, µM (doses to about 28.9 µM), most hits filed as inhibitors | actives 4.3% (n = 120,000); active means well fitted inhibition curve with a large enough effect; further: nearly all actives have a fitted effect of over 65% in size
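Infected erythrocytes (Dd2, 0.3% parasitemia, 2.5% hematocrit final) are added to compound in RPMI-1640/Albumax II medium, grown 72 h at 37C in low oxygen, then lysed with saponin/Triton-X containing SYBR Green and read by fluorescence.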
Large screens that a line does not name were inactive; ! = not active in a repeat. The full list was thinned out, with hits kept by preference.

COCCNc1nc(-c2c(C)noc2C)cc2cc(C(C)C)oc12	none
O=C(c1noc(-c2ccc(F)cc2)n1)N1CCN(c2ccc(Cl)cc2)CC1	none
O=C(O)COc1ccc(-c2nccc3c2C(=O)N(Cc2c[nH]c4ccccc24)CC(CNC(=O)Cc2ccccc2)O3)cc1 (configuration not stated)	none
O=C(NCC1CC1)c1c(OCC2CC2)cc(=O)n2c1CCCCC2	none
COc1ccc([C@H]2C[C@@H](O)[C@@H](O)[C@@H]2NCc2cnc3ccccc3c2)cc1	none
O=C(C1CC=CCC1)N1CCC(C2CCNC2)CC1 (configuration not stated)	none
CC(=O)Nc1cccc(C(=O)N2CCC(n3cc(-c4nc(-c5ccccc5)no4)nn3)C2)c1 (configuration not stated)	Pf Dd2 inh 4.5µM
c1csc(-c2nc3ccncc3[nH]2)c1	Pf Dd2 inh 18µM!
CCc1nc(CCNC(=O)CC2COCCN2S(=O)(=O)C2CC2)no1 (configuration not stated)	none
O=C(c1cccs1)N1CCCN(C(=O)C2CC2)c2ccccc21	none
CN1CCOc2nc(-c3ccc(Oc4ccccc4)cc3)ncc2C1=O	Pf Dd2 inh 5.01µM
O=C(NCc1ccc(F)cc1)C1CCc2nnc(C3CCN(C(=O)c4ccccc4)CC3)n21 (configuration not stated)	none
O=C(Cn1cccc1-c1nc(-c2ccccc2)no1)Nc1ccccc1Cl	none
COc1ccc(-c2nc(C)nc3c2CCN(Cc2ccnn2C)CC3)cc1	none
COc1cc2nc(NCc3ccccc3)n3nc(-c4ccccc4)nc3c2cc1OC	Pf Dd2 inh 0.32µM
CC(=O)N1CCC2(CC1)CC(=O)N(c1ccccc1)c1ccccc1O2	none
N#Cc1ccccc1CN1CCCC(c2nc(-c3cccnc3)no2)CCNC(=O)CC1 (configuration not stated)	none
COc1ccc(-c2noc(C(=O)O)c2[C@@H](C)NC(=O)CC(C)C)cc1	none
CS(=O)(=O)N1CCC(C2CCN(C(=O)C3CC=CC3)C2)CC1 (configuration not stated)	none
COc1ccc2[nH]c3c(c2c1)CCNC31CCN(C(=O)c2ccncc2)CC1	none
O=C1CN(C(=O)Cc2ccccc2)C(c2ccc(F)cc2)c2cc(Br)ccc2N1 (configuration not stated)	none
Cc1ncsc1CN1CCC(C2CCN(S(C)(=O)=O)CC2)C1 (configuration not stated)	none
CCCc1nnc(C[C@@H]2C[C@@H](C(C)C)[C@H](CN3CCC(CO)CC3)C=C2C)o1	Pf Dd2 inh 10µM
Cc1nc(CN2CCN(C(C(=O)O)c3cc4ccccc4o3)CC2)cs1 (configuration not stated)	none
O=C(CN1C(=O)CCC1=O)N1CCCCCCn2c(nnc2-c2ccc(F)cc2)CC1	none
CCNC(=O)Cn1c(-c2cccs2)cc2ccccc21	none
O=C(NCC1CCCCC1)c1ccc2c(c1)N(S(=O)(=O)c1ccccc1)CC2	Pf Dd2 inh 4.5µM
CCc1nc(C)c(CC(=O)N[C@@H]2CCNC[C@H]2O)c(=O)[nH]1	none
O=C(CSc1nc2c([nH]c3ccccc32)c(=O)n1-c1ccccc1F)Nc1ccccc1C(F)(F)F	Pf Dd2 inh 10µM
C[C@@H]1CN(Cc2nc3c(n2Cc2ccccc2)C(=O)N(CC2CC2)CCN3)C[C@H](C)O1	none
COc1ccc(C(=O)N[C@@H]2CCC[C@@H]2C(=O)N2CCN(c3ncccn3)CC2)cn1	none
CC(=O)NC[C@@H]1C=C(C)[C@H](CC(=O)O)C[C@H]1C(C)C	none
O=C(CCc1nc2ccccc2[nH]1)N1CCN(C(=O)N2CC3CC(C2)[C@H]2CCCC(=O)N2C3)CC1 (some centres not stated)	none
CC(C)(CN1CCC(Cc2cccc(C(=O)O)c2)C1)N1CCOCC1 (configuration not stated)	none
Cn1cccc1CN1CCC2(C1)C(=NC1CCCCC1)NC(=O)N2c1cccnc1 (configuration not stated)	none
Cc1noc(-c2ccc(C(C)(C)C)cc2)c1C(=O)NCc1ccc(Cl)cc1	none
COc1ccccc1-c1[nH]nc2ncc(C(=O)N3CCNC(=O)C3)nc12	none
CCn1nc(C)c(C(=O)N[C@H]2CCOC[C@H]2C2CCOCC2)c1C	none
CN1CC(=O)N(C2CCCNCC2)Cc2c1ncnc2N1CCC(N2CCOCC2)CC1 (configuration not stated)	none
O=C(O)C[C@@H]1CCN(C(=O)Cc2ccccc2)C[C@@H]1CCN1CCN(c2ccccn2)CC1	none
CCCCN(C)CCCNC(=O)Cn1ncc2c3ccccc3n(Cc3cc(C)ccc3C)c2c1=O	Pf Dd2 inh 0.45µM
CC1=C[C@@H](CNC(=O)c2cccnc2)[C@H](C(C)C)C[C@H]1CC(=O)NCc1ccccn1	none
CC1CCCCN1C(=O)Cn1ccn2nc(-c3ccc(F)cc3)c(CO)c2c1=O (configuration not stated)	none
FC(F)(F)CN1C2CCC1CN(c1cc(Cl)ncn1)C2	none
O=C(NCC1(c2ccccc2F)CCCC1)C1CCN(C(=O)C2CC2)CC1	none
CC(=O)N1Cc2ccccc2CC2(CCN(CC3CCNCC3)C2)C1 (configuration not stated)	none
CN(C)Cc1nnc(C2CC(NC(=O)c3ccn(C)c(=O)c3)C2)n1C (configuration not stated)	none
CC(=O)N1CCN(c2ncnc3c2CN(C2CCC2)C(=O)CN3C)CC1	none
COc1ccc(N2CCN(C(=O)c3cc4c(=O)n(Cc5ccccc5)ccc4nc3C)CC2)cc1	none
Cc1ccc(NC(=O)Nc2cc3c(cc2N2CCCCC2)n(C)c(=O)n3C)cc1Cl	none
CCOC(=O)c1[nH]c2c(c1Cc1ccccc1C)C(=O)CC(c1cc(OC)ccc1OC)C2 (configuration not stated)	Pf Dd2 inh 5.01µM
COc1ccc(C(=O)Nc2noc3ccccc23)cc1	none
COc1ccc(-c2ccccc2NC(=O)C2CCCN(Cc3ccccc3O)C2)cc1 (configuration not stated)	Pf Dd2 inh 2.8µM
CCC(CC)NC(=O)C1Cn2cccc2C(=O)N1Cc1ccccc1 (configuration not stated)	none
CC(C)CN1C(=O)c2cccn2CC1C(=O)NCCN1CCOCC1 (configuration not stated)	none
COc1ccc(C2=NOC3(CCN(Cc4cccnc4)C3)C2)cc1 (configuration not stated)	none
CC(C)NC(=O)C1c2ccccc2C(=O)N(Cc2ccco2)C12CCCCC2 (configuration not stated)	none
CCCN(C)c1nccnc1OC1CCN(C(=O)C2CCOCC2)C1 (configuration not stated)	none
CC(=O)NCC(=O)N1Cc2ccccc2CC2(CCN(CC3CCCCC3)C2)C1 (configuration not stated)	none
Cc1ccc(CNC(=O)Cn2c(-c3ccccc3)nc(C)c(CCO)c2=O)cc1	none
O=C(CSCC1CC1)N1CCCC(c2nccn2Cc2cccnc2)C1 (configuration not stated)	none
COc1ccc(CNCCC(c2ccc(C)cc2)c2ccco2)cc1 (configuration not stated)	Pf Dd2 inh 13µM
O=C([C@@H]1C[C@H](F)CN1C(=O)c1ccsc1)N1CCOCC1	none
COCCC(=O)N1CCCCCCN(C)C(=O)[C@@H]2CCC[C@@H]21	none
CCCc1noc(-c2ccn3c(CNC(=O)c4ccc(F)cc4Cl)nnc3c2)n1	Pf Dd2 inh 3.5µM
COc1ccc(CN2CCC3(CC(c4cccc(C(F)(F)F)c4)=NO3)C2)cc1 (configuration not stated)	none
COC(=O)[C@H](NC(=O)[C@@H]1C[C@H](NC(=O)Nc2ccc(OC)cc2)CN1C(=O)C=C(C)C)C(C)C	none
O=C(CCC1CCCC1)Nc1ccc(-c2nnc3n2CCCC3)cc1	none
CN(C)c1ccc(CN2C[C@H](O)C[C@H]2c2nc(-c3ccc(C(F)(F)F)cc3)no2)cc1	none
CCOc1ccccc1C(=O)NCc1nnc2c(-c3nc(C4CC4)no3)cccn12	Pf Dd2 inh 3.2µM
Cc1noc(C)c1Cc1ccc(C(=O)NCC2Cn3cccc3C(=O)N2C)o1 (configuration not stated)	none
Cc1ccccc1S(=O)(=O)N1CCC(CCC(=O)NC2CC2)CC1	none

Screens deposited in PubChem by National Center for Advancing Translational Sciences (NCATS).
